Sampled rows, rich in hits. Any-hit rate of the full collection: about 3.6%.
KDM4E inh: inhibitors of human JMJD2E histone demethylase; B2RXH2; JMJD2E catalytic domain, FDH-coupled NADH fluorescence (FDH is formaldehyde dehydrogenase); Potency, µM (highest dose often 57.1 µM), most hits filed as inhibitors; 230,000 tested, 1.6% active; AID 2147; active = well fitted inhibition curve with a large enough effect, not every such curve was filed as active; inconclusive = small, poorly fitted or top-dose-only effect, or another doubt; inactive = no such curve, though single readings can be large or run the other way; note: nearly all actives have a fitted effect of over 50% in size
Epigenetic derep: derepresses silenced GFP reporter in murine cells | Potency, µM (top dose mostly 53.9 µM), most hits filed as activators | 280,000 tested, 0.2% active | murine LDR cells, GFP reporter derepression, 30 h; note: nearly all actives have a fitted effect of over 60% in size
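Murine LDR cells carrying a silenced, genomically integrated CMV-driven GFP reporter were exposed to compound for 30 hours at 37 C. After PBS washes, GFP-positive cells (20–120 um objects) were counted by laser-scanning microplate cytometry.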
GCN5L2 inh: inhibitors of human GCN5L2 histone acetyltransferase | Q92830 | GCN5L2 HAT assay, ThioGlo1 CoA-SH fluorescence | Potency, µM (highest dose often 58.9 µM), most hits filed as inhibitors | 390,000 tested, 0.21% active | AID 504327
Target sequence (Q92830 whole entry, looked up): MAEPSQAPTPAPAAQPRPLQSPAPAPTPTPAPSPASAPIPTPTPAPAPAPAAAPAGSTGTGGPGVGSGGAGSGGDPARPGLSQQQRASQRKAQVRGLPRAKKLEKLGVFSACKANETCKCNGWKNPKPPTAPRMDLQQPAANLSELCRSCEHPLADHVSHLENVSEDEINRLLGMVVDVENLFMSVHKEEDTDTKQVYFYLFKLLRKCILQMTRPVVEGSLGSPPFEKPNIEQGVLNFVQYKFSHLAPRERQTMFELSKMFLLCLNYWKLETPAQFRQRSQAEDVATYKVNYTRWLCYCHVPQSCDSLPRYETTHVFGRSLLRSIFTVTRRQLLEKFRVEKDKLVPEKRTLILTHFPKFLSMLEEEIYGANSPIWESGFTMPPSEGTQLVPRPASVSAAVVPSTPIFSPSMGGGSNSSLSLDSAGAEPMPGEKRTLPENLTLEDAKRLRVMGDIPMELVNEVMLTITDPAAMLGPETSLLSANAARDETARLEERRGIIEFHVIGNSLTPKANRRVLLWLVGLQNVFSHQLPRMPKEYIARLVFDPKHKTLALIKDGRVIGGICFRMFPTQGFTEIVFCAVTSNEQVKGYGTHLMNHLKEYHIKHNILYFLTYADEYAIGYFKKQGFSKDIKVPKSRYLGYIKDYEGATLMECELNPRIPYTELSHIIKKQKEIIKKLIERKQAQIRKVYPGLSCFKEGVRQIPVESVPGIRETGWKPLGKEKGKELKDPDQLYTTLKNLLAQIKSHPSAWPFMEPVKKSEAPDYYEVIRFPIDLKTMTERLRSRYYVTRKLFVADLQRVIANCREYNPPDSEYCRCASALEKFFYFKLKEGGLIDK
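ThioGlo1-coupled HAT assay: 20nM GCN5L2, 70uM acetyl-CoA, 75uM H3(1-25) peptide, pH 7.5. Fluorescence read at 340/540nm at start and after 20 min at room temperature.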
IMPase Li inh: cell-permeable IMPase inhibitors with lithium potentiation. 210,000 tested, 0.35% active. CHO-M1 cells, IP1 TR-FRET (IP-One), carbachol + lithium. Potency, µM (doses to about 59.4 µM), most hits filed as inhibitors. AID 1457;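 note: IP1 builds up when IMPase is blocked and the TR-FRET signal falls; nearly all actives have a fitted effect of over 50% in size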
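CHO cells stably expressing M1 receptor (2000/well) were cultured 16–30 h, then exposed to compounds with a small lithium addition for 30 min at 37C. IP1 was measured by TR-FRET competition; AC50 from Hill fits.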
Sfp PPTase inh: inhibitors of Bacillus subtilis Sfp phosphopantetheinyl transferase. 310,000 tested, 3.5% active. Potency, µM, actives largely listed as inhibitors. Biochemical Sfp PPTase activity, qHTS. Q9F4F7;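 note: the enzyme is Sfp with the accession as filed and its product quenches rhodamine fluorescence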
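Fluorescence-quenching assay: 15 nM Sfp-PPTase preincubated 15 min at room temperature with compound, then 5 uM rhodamine-CoA and 12.5 uM BHQ-2-labelled YbbR peptide added. Fluorescence (ex 525/em 598 nm) read at start and after 30 min; difference gives rate.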
NPSR antag: neuropeptide S receptor (human) antagonism, cAMP; Potency, µM (titrated, usually from 38.3 µM), hits mostly inhibitors; AID 1461; CHO-NPSR cells, cAMP TR-FRET, antagonist mode; 220,000 tested, 1% active; Q6W5P4; note: nearly all actives have a fitted effect of over 50% in size
A number is an active result; – = inactive; ? = inconclusive; · = not tested or not shown; ! = not confirmed by another sample; [ ] = dose if it differs, or a comment. Unless noted, calls come from the whole dose curve; as a rule, active = well fitted curve in the direction sought with a large enough effect; inconclusive = small, poorly fitted or top-dose-only effect, or another doubt; inactive = no such curve, though single readings can be large; an effect the other way counts as inactive or inconclusive.

SMILES | KDM4E inh | Epigenetic derep | GCN5L2 inh | IMPase Li inh | Sfp PPTase inh | NPSR antag
O=C1C=C[C@@H](O)[C@H]2[C@@H]3C(=O)N(c4cccc(Oc5ccccc5)c4)C(=O)[C@@H]3CC[C@H]12 | · | –[10.1 µM] | · | · | – | ·
COC(=O)c1sc(NC(=O)c2ccco2)nc1C | – | – | – | 10µM | – | –
CN(C)c1ccc(-c2ccc3ncnc(N(C)Cc4ccco4)c3c2)cc1 | · | · | – | – | – | ·
CCOc1cccc(C(=O)NC(=S)Nc2ccc(Cl)cc2C(=O)O)c1 | ? | – | – | – | 45µM | –
C[C@]12C[C@H](O)CC(CO)(CO)C1[C@H](O)C[C@@]13CC4[C@@H](CC12)[C@@]4(C)C3 (stereo partly specified) | – | – | · | – | – | ·
COc1cc(C(=S)N2CCN(C(c3ccccc3)c3ccccc3)CC2)cc(OC)c1O | · | · | – | · | 16µM | ·
O=c1c2cc3c(cc2[nH]c(=S)n1Cc1ccco1)OCO3 | – | – | – | · | 20µM | –
CSCC[C@H](NC(=O)CNC(=O)CNC(=O)[C@H](CO)NC(=O)[C@H](CCCNC(=N)N)NC(=O)[C@H](CO)NC(=O)[C@H](CC(C)C)NC(=O)[C@H](CC(C)C)NC(=O)CNC(=O)[C@H](C)NC(=O)[C@H](CC(C)C)NC(=O)[C@H](CCCNC(=N)N)NC(=O)[C@H](Cc1cnc[nH]1)NC(=O)[C@@H](NC(=O)[C@@H](N)C(C)C)[C@@H](C)O)C(=O)N[C@H](C(=O)N[C@@H](CCCCN)C(=O)N[C@@H](CO)C(=O)N[C@@H](CC(N)=O)C(=O)N[C@@H](Cc1ccccc1)C(=O)N[C@H](C(=O)N1CCC[C@H]1C(=O)N[C@H](C(=O)N[C@@H](CC(N)=O)C(=O)N[C@H](C(=O)NCC(=O)N[C@@H](CO)C(=O)N[C@@H](CCCCN)C(=O)N[C@@H](C)C(=O)N[C@@H](Cc1ccccc1)C(N)=O)C(C)C)[C@@H](C)O)C(C)C)C(C)C | · | · | – | · | – | ·
Cc1ccc(C2=NN=C(NC(=O)CSc3nc(C)cc(C)n3)SC2)cc1 | – | – | – | – | 39.8µM | –
CC(=O)Nc1ccc(CN2CCc3c([nH]c4ccccc34)C2c2ccccn2)cc1 (stereo unspecified) | 25µM | – | – | – | – | –
NC(=O)NC(=O)[C@H]1CCCC[C@@H]1C(=O)O | · | · | · | – | · | ·
O=S(=O)(c1cccc(-c2n[nH]c(=S)n2-c2ccccc2Cl)c1)N1CCOCC1 | · | · | – | · | · | ·
COC(=O)/C(=C1/OC(=O)C(c2ccccc2)=C1O)c1ccccc1 | – | – | · | – | – | ·
COc1cccc(/C=N/NC(=S)Nc2cccc(S(=O)(=O)N(C)C)c2)c1 | – | – | – | · | 10µM | ?
COc1cccc(-c2nccc(N(C)Cc3ccco3)n2)c1 | · | · | – | – | ? | ·
CC1=CN2C(=N)/C(=C/c3ccc([N+](=O)[O-])o3)C(=O)N=C2S1 | 28µM | ? | – | – | 35µM | 13µM
Oc1ccc(CNc2cccc(C(F)(F)F)c2)c2cccnc12 | · | · | – | · | · | ·
CCOc1ccc(C=C2SC(=O)N(CCN)C2=O)cc1 | · | · | – | · | – | ·
CCNC(=O)c1c(N)sc2c1CCCCC2 | ? | – | – | – | 35µM | –
COc1cc(/C=N/NS(=O)(=O)c2ccc(C)c([N+](=O)[O-])c2)ccc1O | – | – | – | – | – | –
C[n+]1cccc2c(Br)ccc([O-])c21 | ? | – | – | · | 56µM | –
COc1ccccc1Nc1nc(NCC2CCCO2)c2ccccc2n1 (stereo unspecified) | – | – | – | – | – | –
COc1cccc(-c2nnc(-c3ccc(C)o3)o2)c1 | – | – | – | – | 56µM | –
Cc1cc(C)cc(NC(=S)Nc2cccc3cnccc23)c1 | 20µM | – | – | – | 25.1µM | –
c1ccc(-c2ncc3ccccn23)cc1 | ? | – | – | · | 15.8µM | –
SMILES | KDM4E inh | Epigenetic derep | GCN5L2 inh | IMPase Li inh | Sfp PPTase inh | NPSR antag
CCN(CC)c1ccc(/C=N/Nc2ccccc2)c(O)c1 | 15.8µM | – | – | – | 56.2µM | –
CC(C)C1C(=O)N(S(C)(=O)=O)[C@H]2CCN(C(=O)/C=C/CN3CCCCC3)[C@@H]12 (stereo partly specified) | · | · | – | · | – | ·
C=CCOC(=O)N[C@H](/C(C(=O)OC)=C(\C)NCc1ccccc1)c1ccc(Br)cc1 | – | – | · | – | – | ·
CC(C)C/C(O)=C/c1nc2cc(Cl)ccc2oc1=O | – | – | – | – | 56µM | –
CCN=c1scc(-c2cccs2)n1/N=C/c1cc(OC)ccc1O | – | – | – | – | ? | –
Cc1cc(C)n(-c2ccc(C(F)(F)F)cc2[N+](=O)[O-])n1 | – | – | – | – | – | –
CCOC(=O)c1c(-c2ccsc2)csc1N | – | – | – | – | 56µM | –
NCC1OC(O[C@H]2[C@H](O)[C@@H](OC3C(O)C(N)CC(N)C3OC3OC(CO)C(O)C(O)C3N)O[C@@H]2CO)C(N)C(O)C1O (stereo partly specified) | · | · | – | · | · | ·
C/C(=N\NC(=O)C(N)=O)c1cccc([N+](=O)[O-])c1 | – | – | – | – | – | –
O=C(Nc1nc(-c2ccccc2)cs1)c1ccc(Br)o1 | – | – | – | – | 25µM | –
CC/C=C\C/C=C\C/C=C\C/C=C\C/C=C\C/C=C\CCC(=O)O | – | – | – | – | 79.4µM! | ·
COc1ccc(CCNC(=O)Cn2c(=O)c3cccn3c3ccc(F)cc32)c(OC)c1 | · | – | – | · | · | ·
Cc1ccc(-n2c(N)c(C(N)=O)sc2=S)cc1 | – | – | ? | – | 0.316µM | –
COc1ccc(S(=O)(=O)Nc2ccc3oc4c(c3c2)C(=O)CC(C)(C)C4)cc1 | · | – | – | · | · | ·
N#Cc1cccc(NC(=O)CSc2ccccc2)c1 | – | – | – | – | – | –
COc1cc(/C=C/C(=O)N2CCCCC2=O)cc(OC)c1OC | – | – | · | – | – | ·
C=CCOC(=O)N[C@H](c1ccccc1)C(C(C)=O)C(C)=O | – | – | · | – | – | ·
COc1cc(SC)ccc1C(=O)N1CCN(c2ccc(O)cc2)CC1 | ? | – | – | – | 56µM | –
CC(C)C1Oc2ccccc2N(CC(=O)N(Cc2ccncc2)Cc2ccco2)C1=O (stereo unspecified) | – | – | – | – | 45µM | –
COc1ccc(C2c3ccc(O)cc3Oc3ncn4nc(-c5ccco5)nc4c32)cc1OC (stereo unspecified) | – | 22µM | – | · | – | –
NC(=O)c1c(NC(=O)CCCC(=O)O)sc2c1CCCCCC2 | – | ? | – | – | 79µM | –
COc1ccc(CC(=O)Nc2ccc(-c3noc(-c4ccccc4OC)n3)cc2)cc1 | ? | – | –[0.501 µM] | 11.2µM | – | –
COc1ccccc1-n1c(-c2ccccc2)n[nH]c1=S | ? | – | – | – | 71µM | –
Cn1nnc(NC(=S)NC(=O)c2cc(Cl)ccc2Cl)n1 | · | · | – | · | 50.1µM | ·
COc1cc2ccc(=O)oc2c(O)c1O | ? | – | · | – | 40µM! | ·
CCOc1ccc(Cn2nnc(C(=O)NCc3ccc(OC)cc3)c2N)cc1 | – | – | – | 11.2µM | – | –
COc1ccccc1C(c1c(N)n(C)c(=O)n(C)c1=O)C(C)[N+](=O)[O-] (stereo unspecified) | – | – | – | · | – | –
